Only some compounds are listed: those with a hit (about 19% of all), similar ones and a draw of the others.
HT1080NT lethal: qHTS for induction of synthetic lethality in tumor cells producing 2HG: qHTS for the HT-1080-NT fibrosarcoma cell line. HT-1080-NT fibrosarcoma viability, CellTiter-Glo ATP luminescence, 48 h. Potency, µM (titrated, usually from 46.1 µM), for the others: at the highest dose activity, negative = less viability, most hits filed as cytotoxic. hit rate 1.6% among 360,000;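 also: NT is the 2HG producing partner of a matched IDH1 knockdown line; 0% = DMSO-treated cells and -100% = media-only wells without cells; nearly all actives have a fitted effect of over 55% in size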
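Toxicity toward the 2HG-producing NT line was scored as %Activity, normalised to DMSO and no-cell wells, from CellTiter-Glo luminescence after 48 hours' treatment.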
KB-3-1 tox: qHTS assay for MDR1-selective chemotherapeutics: Primary screen using the parental adenocarcinoma cell KB-3-1. KB-3-1 viability, CellTiter-Glo ATP luminescence, 72 h. Potency, µM (top dose mostly 46.1 µM), usual class: cytotoxic. hit rate 1.4% among 400,000; also: nearly all actives have a fitted effect of over 60% in size
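Parental KB-3-1 adenocarcinoma cells in phenol-red-free DMEM with 10% FBS were pin-treated with compounds at several concentrations, incubated 72 h at 37 °C, and viability read by CellTiter-Glo luminescence; concentration-effect curves were fitted after normalization.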
DT40 TDP1 CPT: qHTS for Inhibitors of human tyrosyl-DNA phosphodiesterase 1 (TDP1): qHTS in cells in presence of CPT; chicken DT40 Tdp1-/-;hTDP1 cells + 20 nM CPT, ATP luminescence, 48 h; Potency, µM (highest dose often 46.2 µM), inactives show top-dose activity change, negative = growth inhibition, actives largely listed as inhibitors; hit rate 12% among 420,000; AID 686979, 2013; also: nearly all actives have a fitted effect of over 55% in size
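Cell growth measured by CellTiter-Glo luminescence after a minimum 48 h, 37 C compound exposure with 20 nM CPT in Tdp1-knockout DT40 cells stably expressing hTDP1, seeded 400/well; qHTS titration format.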
KB-V1 cytotox: qHTS assay for MDR1-selective chemotherapeutics: Primary screen using the drug-selected MDR subline cells KB-V1 | KB-V1 MDR cells viability, CellTiter-Glo, 72 h | Potency, µM (highest dose often 46.1 µM), usual class: cytotoxic | hit rate 3.4% among 400,000; also: nearly all actives have a fitted effect of over 60% in size
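Following 72 h at 37 degrees C with compound, KB-V1 cell viability was read by CellTiter-Glo luminescence, medium being phenol-red-free DMEM plus 10% FBS; concentration-response parameters came from normalized, curve-fitted qHTS data.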
HT1080 IDH1KD tx: qHTS for induction of synthetic lethality in tumor cells producing 2HG: qHTS for the HT-1080-IDH1KD cell line; hit rate 2% among 360,000; AID 686971, 2013; HT-1080 IDH1 knockdown viability, ATP luminescence, 48 h; Potency, µM (doses to about 46.1 µM), for inactives: top-dose activity, negative = toxicity, hits mostly cytotoxic;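 also: 0% = DMSO wells and -100% = cell-free medium wells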
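CellTiter-Glo luminescence after 48 h compound exposure at 37 degrees C of IDH1-knockdown HT-1080 cells in 5% FBS RPMI. %Activity scaled between DMSO wells and cell-free media wells, with curves fitted and assigned curve classes.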
DT40 TDP1 no CPT: qHTS for Inhibitors of human tyrosyl-DNA phosphodiesterase 1 (TDP1): qHTS in cells in absence of CPT; DT40 Tdp1-/- hTDP1 cells, no CPT, ATP luminescence, 48 h; Potency, µM (highest dose often 46.2 µM), for inactives: top-dose activity change, negative = growth inhibition, usual class: inhibitors; hit rate 15% among 420,000; also: nearly all actives have a fitted effect of over 55% in size
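DT40 Tdp1-/-;hTDP1 cells, no CPT (DMSO vehicle only), 400 cells/well; compounds pin-transferred; ≥48 hr, 37 °C; CellTiter-Glo 30 min RT dark, luminescence read.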
* hit, by the source's call; i = inactive; ? = inconclusive; . = no result shown; ! = not confirmed by another sample. Calls follow the shape of the dose curve; as a rule, active = well fitted curve in the direction sought with a large enough effect; inconclusive = small, poorly fitted or top-dose-only effect, or another doubt; inactive = no such curve, though single readings can be large; an effect the other way counts as inactive or inconclusive. Unless noted, % is scaled to controls: 0 for no effect and ±100 for the full control effect; potency is read from the fitted curve at half-maximal effect.

SMILES	HT1080NT lethal	KB-3-1 tox	DT40 TDP1 CPT	KB-V1 cytotox	HT1080 IDH1KD tx	DT40 TDP1 no CPT
CCOC(=O)[C@]12CCCC=C1N(Cc1ccco1)C(=O)[C@H](CC(=O)NCc1ccccc1)C2	17%	i	-13%	i	9%	-27%
O=C(CC[C@H]1O[C@@H](n2cnc3c(NC(=O)c4ccccc4)ncnc32)[C@H](O)[C@@H]1O)NCc1cccc2ccccc12	16%	i	-12%	i	17%	-5%
COCCCn1c(=N)c(C(=O)NCc2cccnc2)cc2c(=O)n3cc(C)ccc3nc21	.	i	1%	?	.	3%
COc1cc2c3c(c1)c(N=NC(N)=S)c(O)n3C(C)(C)C=C2C	-7%	i	4.6µM*	i	-4%	5.2µM*
COc1ccc2[nH]c3c(c2c1)CC(C)NC3=O (configuration not stated)	0%	i	?	i	-3%	7.3µM*
CCC(=O)NC(NC(=S)Nc1cccc2cccnc12)C(Cl)(Cl)Cl (configuration not stated)	-1%	i	18µM*	i	-1%	15µM*
COc1ccc(NC(=O)c2c(NCc3cccs3)sc3c2CCCC3)c(OC)c1	.	i	16µM*	i	.	16µM*
C=CCNC(=O)c1cn(CC)c2cc(N3CCN(C(=O)c4ccco4)CC3)c(F)cc2c1=O	-1%	i	23µM*	?	-5%	15µM*
O=C(N/N=C/c1ccccc1O)C(=O)Nc1ccccn1	-29%	i	13µM*	i	?	15µM*
O=C(Cc1cccc(NC(=O)C2CCN(C(=O)CCc3ccccc3)CC2)c1)Nc1cccc(C(=O)N2CCCC2)c1	0%	i	?	i	-3%	16µM*
CCOc1ccc(OCCCC(=O)NNC(=O)c2ccncc2)cc1	4%	i	10%	i	10%	4%
CCCC1CCC(C(=O)Nn2c(C)nc3ccccc3c2=O)CC1 (configuration not stated)	0%	i	-20%	?	-4%	?
CC1(C(=O)NS(=O)(=O)c2cccc(OC(F)F)c2)CCN1C(=O)CCc1cccs1 (configuration not stated)	10%	i	-2%	i	?	0%
CO[C@@H]1CN(C)C(=O)c2ccc(NC(=O)C3CCC3)cc2OC[C@H](C)N(CC2CCCCC2)C[C@H]1C	?	i	?	?	?	?
COc1ccccc1N1CCN(CC(=O)c2ccc3ccn(C(C)=O)c3c2)CC1	5%	i	2.9µM*	i	-3%	?
CCOC(=O)c1sc2nc(OCc3cccnc3)cc(C)c2c1N	0%	i	?	?	4%	?
COC(=O)[C@]12CCCCC=C1N(Cc1ccco1)C(=O)[C@H](CC(=O)NCc1ccc(OC)c(OC)c1)C2	?	i	?	i	10%	?
O=C(COC(=O)/C=C/c1ccc(Cl)cc1)Nc1cccc(S(=O)(=O)NC2=NCCCCC2)c1	2%	i	?	i	2%	-30%
CCCCCCSc1cc(-c2nc3ccc(Cl)cn3c2NC2CCCCC2)ccc1OC	14%	i	?	i	9%	16µM*
Cn1c(=O)c2c(nc(NCc3ccco3)n2CCc2ccccc2)n(C)c1=O	0%	i	7.3µM*	?	-7%	6.5µM*
CCc1ccc(NC(=O)CSc2nc3ccccc3nc2Cc2ccccc2OC)cc1	.	?	0%	?	.	?
CCC(CC)C(=O)Nc1cccc(C(=O)Nc2ccc3c(c2)OCO3)c1	?	i	26µM*	i	-14%	?
CC1C/C(=C\c2cccnc2)C(=O)/C(=C/c2cccnc2)C1 (configuration not stated)	?	?	0.82µM*	?	2.9µM*	0.73µM*
COc1ccc(N2CCN(Cc3nc4scc(-c5ccccc5)c4c(=O)[nH]3)CC2)cc1	-1%	i	?	i	-2%	8%
CCOC(=O)c1c(-c2ccc(OC)cc2)oc2ccc(OCc3ccccc3C)cc12	.	i	-23%	?	.	?
SMILES	HT1080NT lethal	KB-3-1 tox	DT40 TDP1 CPT	KB-V1 cytotox	HT1080 IDH1KD tx	DT40 TDP1 no CPT
N#Cc1cnc2cc(-c3ccccc3)nn2c1N	?	?	13%	2.6µM*	?	-7%
C=CCn1cnc2c(c1=O)c1nc3ccccc3nc1n2/N=C/c1ccccn1	8%	i	16µM*	?	0%	21µM*
CC(C)OCCCNC(=O)c1cc2c(-c3ccc(Cl)cc3)nn(C)c2s1	.	.	?	.	.	21µM*
COc1cccc(-c2ccc3c(c2)C2CC3CCN2C(C)=O)c1 (configuration not stated)	-3%	i	-2%	i	1%	?
CCOC(=O)C(Cc1ccccc1)NC(=O)CCc1c(C)nc2nc(C)nn2c1C (configuration not stated)	9%	i	?	i	12%	23µM*!
COc1ccc(CNC(=O)C2CCN(S(=O)(=O)c3cccnc3)CC2)cc1	-1%	i	25%	i	-2%	-5%
COc1cccc(-c2cc(C(F)(F)F)n3nc(C(=O)N4CCCCC4c4cccnc4)cc3n2)c1 (configuration not stated)	-7%	i	16µM*	?	-8%	16µM*
CCc1ccccc1NC(=O)Cn1c(=O)n(Cc2ccc(OC)cc2)c(=O)c2oc3ccccc3c21	.	.	9.2µM*	.	.	?
Cc1ccccc1CCN(C(=O)Cn1nnc2ccccc21)C(C(=O)NC(C)(C)C)c1ccsc1 (configuration not stated)	0%	i	18µM*	?	-3%	26µM*
CCOc1cccc(CC(=O)N2CCc3c([nH]c4ccccc34)C2c2ccc(SC)cc2)c1OCC (configuration not stated)	.	i	-26%	i	.	?
